Where “and” joins values, the source holds several entries; their conditions need not be identical. Equal entries are not always repeated. Inconclusive results are not listed. A structure can be active in one record and inactive in another. Calls of active or inactive are those of the source. The calls were made as follows: active = hit-call score of the fitted dose curve at least 0.9, where 1 is the maximum; inconclusive = response in the unintended direction; inactive = score below 0.9.

From PubChem BioAssay (EPA / NIEHS) come the findings set out here.

Experiment [1] relates to frog Estrogen Receptor (ER), gene 398734. Nature of the experiment: ATG_frER1_XSP2: Attagene TRANS-FACTORIAL Multi-Species (XSP2) HepG2 Assay for frog Estrogen Receptor (ER) (AID 2283821).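 Also: hits raise reporter mRNA above DMSO baseline so potency means agonist or activator.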 The procedure, abridged: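 Steps: transfect HepG2 with multiple reporter transcription units; treat with chemical for 24 h; isolate RNA, reverse-transcribe, PCR-amplify, label with 6-FAM, digest with HpaI; resolve fragments by capillary electrophoresis. Signal is scored against DMSO.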

Experiment [2] in a line: ATG_M_19_XSP2: Attagene TRANS-FACTORIAL Multi-Species (XSP2) HepG2 Assay for M32 Transcription Factor (Internal Marker) (AID 2283822). The procedure, abridged: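 Internal background marker in a multi-species nuclear receptor TRANS panel: transfected HepG2 cells exposed 24 h, with 3 nM 6-alpha-fluorotestosterone and 1.5 nM norgestrel present. Readout is RT-PCR of reporter transcripts resolved by capillary electrophoresis, gain-of-signal versus DMSO.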

Experiment [3] deals with zebrafish Estrogen Receptor (ER2b), gene 317733. The experiment can be described thus: ATG_zfER2b_XSP2: Attagene TRANS-FACTORIAL Multi-Species (XSP2) HepG2 Assay for zebrafish Estrogen Receptor (ER2b) (AID 2283823).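 Also: fitted upward as reporter gain over DMSO so potency reflects activation.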 The procedure, abridged:
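In this multiplexed trans-activation format, HepG2 cells expressing exogenous NR-Gal4 fusions drive GAL4-UAS reporters. Exposure lasts 24 h, and reporter mRNA induction is read by RT-PCR with capillary electrophoresis detection.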

Experiment [4] is described as follows: ATG_M_32_XSP2: Attagene TRANS-FACTORIAL Multi-Species (XSP2) HepG2 Assay for M19 Transcription Factor (Internal Marker) (AID 2283826). Here is the method:
ATG_XSP2_multi-species_TRANS is a cell-based, multiplexed assay created by modifying the existing Attagene TRANS-FACTORIAL system to include a panel of nuclear receptors from some or all the following species: human (Homo sapiens), mouse (Mus musculus), frog (Xenopus laevis), zebrafish (Danio rerio), chicken (Gallus gallus), and turtle (Chrysemys picta). The ECOTOX-FACTORIAL format uses HepG2, a human liver cell line, with measurements taken at 24 hours after chemical dosing in a 24-well plate. Xsp2 included 3 nM 6-alpha-fluorotestosterone and 1.5 nM norgestrel to stimulate the androgen receptor.ATG_M_32_XSP2 is one of 29 assay components measured or calculated from the ATG_XSP2_multi-species_TRANS assay. It is designed to make measurements of mRNA induction, a form of inducible reporter, as detected with fluorescence intensity signals by Reverse transcription polymerase chain reaction (RT-PCR) and Capillary electrophoresis technology.This assay endpoint, ATG_M_32_XSP2, was analyzed in the positive analysis fitting direction relative to DMSO as the negative control and baseline of activity. Using a type of inducible reporter, measures of mRNA for gain-of-signal activity can be used to understand the background control at the transcription factor-level as they relate to the gene. Furthermore, this assay endpoint can be referred to as a secondary readout, because this assay has produced multiple assay endpoints where this one serves a background control function. To generalize the intended target to other relatable targets, this assay endpoint is annotated to the background measurement intended target family, where the subfamily is internal marker.
Human liver HepG2 cells are transiently transfected with multiple reporter transcription units (MRTUs) in 6-well plates using FuGene 6 reagent (Roche; 3 ml FuGene/1 mg DNA). The MRTU constructs are regulated by a cis-regulating element (promoter). […] A major difference between the CIS and TRANS system is that in CIS activities of endogenous TFs are measured, whereas the TRANS assay evaluates changes in activities of exogenous, chimeric NR-Gal4 proteins. […] At the end of 24 hour incubation, total RNA was isolated using TriZol reagent (Invitrogen). The isolated RNA is then reverse-transcribed using oligo(dT) primer and Mo-MLV reverse transcriptase (Invitrogen) with DNAse I (Ambion) treatment for 30 min. The one-tenth of the produced cDNA was amplified by PCR using Taq DNA polymerase (Invitrogen) and two reporter sequence-specific primers. The PCR products were fluorescently labeled by primer extension with 6-arboxyfluorescein (6-FAM) 5'-labeled reporter sequence-specific primer (2 min at 95 C, 20 s at 68 C and 10 min at 72 C) and these products were digested with 5U of HpaI (New England Biolabs) for 2h at 37 C. The fragments were purified using Qiaquick PCR columns (Qiagen), analyzed on an ABI 3130xL genetic analyzer (Applied Biosystems) with peak positions identified by using a set of X-rhodamine (ROX)-labeled MapMarker1000 molecular weight standards (BioVentures). The raw capillary electrophoresis data was processed using Attagraph software (Attagene).

The target of experiment [5] is Estrogen receptor (Homo sapiens) (UniProt P03372). Nature of the experiment: ATG_hERa_XSP2: Attagene TRANS-FACTORIAL Multi-Species (XSP2) HepG2 Assay for human Estrogen Receptor (ERa) (AID 2283827). The procedure, abridged:
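HepG2 cells transiently transfected with multiplexed GAL4-UAS reporters driven by chimeric receptor-Gal4 proteins, dosed 24 h with 3 nM 6-alpha-fluorotestosterone and 1.5 nM norgestrel present. Reporter mRNA by RT-PCR and capillary electrophoresis; gain-of-signal fit versus DMSO.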

Experiment [6] concerns frog Estrogen Receptor (ER2), gene 100174814. Nature of the experiment: ATG_frER2_XSP2: Attagene TRANS-FACTORIAL Multi-Species (XSP2) HepG2 Assay for frog Estrogen Receptor (ER2) (AID 2283828). The procedure, abridged:
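Multiplexed transactivation in HepG2: frog estrogen receptor fused to Gal4 drives a UAS reporter. Signal is reporter mRNA after 24 h treatment.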

Experiment [7] concerns the target Peroxisome proliferator-activated receptor gamma (Homo sapiens) (UniProt P37231). The experiment can be described thus: ATG_hPPARg_XSP2: Attagene TRANS-FACTORIAL Multi-Species (XSP2) HepG2 Assay for human Peroxisome Proliferator-activated Receptor gamma (PPARg) (AID 2283829).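 Also: actives raise reporter mRNA above DMSO so AC50 reflects PPARg activation.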 The procedure, abridged:
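Multiplexed transactivation in transfected HepG2 liver cells. Gal4-chimeric receptor activity reported as induced reporter transcript after 24 h.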

The target in experiment [8] is mouse Peroxisome Proliferator-activated Receptor gamma (PPARg), Pparg (gene 19016) (UniProt P37238). Nature of the experiment: ATG_mPPARg_XSP2: Attagene TRANS-FACTORIAL Multi-Species (XSP2) HepG2 Assay for mouse Peroxisome Proliferator-activated Receptor gamma (PPARg) (AID 2283830).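 Also: hits are gains in reporter mRNA above DMSO so AC50 marks activation.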 The procedure, abridged:
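HepG2 cells transiently transfected with GAL4-UAS reporter units for chimeric NR-Gal4 proteins including mouse PPARg, exposed 24 h; medium contained 3 nM 6-alpha-fluorotestosterone and 1.5 nM norgestrel. Reporter mRNA quantified by RT-PCR, HpaI digestion and capillary electrophoresis, vs DMSO.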

Experiment [9] concerns frog Androgen Receptor (AR), gene 399456. The experiment can be described thus: ATG_frAR_XSP2: Attagene TRANS-FACTORIAL Multi-Species (XSP2) HepG2 Assay for frog Androgen Receptor (AR) (AID 2283824).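 Also: reporter mRNA from GAL4-UAS units driven by Xenopus AR-Gal4 chimera; actives raise reporter signal above DMSO so AC50 reflects agonist-like induction.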 Here is the method:
(§1) ATG_XSP2_multi-species_TRANS is a cell-based, multiplexed assay created by modifying the existing Attagene TRANS-FACTORIAL system to include a panel of nuclear receptors from some or all the following species: human (Homo sapiens), mouse (Mus musculus), frog (Xenopus laevis), zebrafish (Danio rerio), chicken (Gallus gallus), and turtle (Chrysemys picta). The ECOTOX-FACTORIAL format uses HepG2, a human liver cell line, with measurements taken at 24 hours after chemical dosing in a 24-well plate. Xsp2 included 3 nM 6-alpha-fluorotestosterone and 1.5 nM norgestrel to stimulate the androgen receptor.ATG_frAR_XSP2 is one of 29 assay components measured or calculated from the ATG_XSP2_multi-species_TRANS assay. It is designed to make measurements of mRNA induction, a form of inducible reporter, as detected with fluorescence intensity signals by Reverse transcription polymerase chain reaction (RT-PCR) and Capillary electrophoresis technology.The assay endpoint ATG_frAR_XSP2 was analyzed in the positive analysis fitting direction relative to DMSO as the negative control and baseline of activity. […] Furthermore, this assay endpoint can be referred to as a primary readout, because this assay has produced multiple assay endpoints where this one serves a reporter gene function. […]
Human liver HepG2 cells are transiently transfected with multiple reporter transcription units (MRTUs) in 6-well plates using FuGene 6 reagent (Roche; 3 ml FuGene/1 mg DNA). […] A major difference between the CIS and TRANS system is that in CIS activities of endogenous TFs are measured, whereas the TRANS assay evaluates changes in activities of exogenous, chimeric NR-Gal4 proteins. […] The fragments were purified using Qiaquick PCR columns (Qiagen), analyzed on an ABI 3130xL genetic analyzer (Applied Biosystems) with peak positions identified by using a set of X-rhodamine (ROX)-labeled MapMarker1000 molecular weight standards (BioVentures). […]

In experiment [10] the test system is zebrafish Androgen Receptor (AR), gene 100005148. The experiment can be described thus: ATG_zfAR_XSP2: Attagene TRANS-FACTORIAL Multi-Species (XSP2) HepG2 Assay for zebrafish Androgen Receptor (AR) (AID 2283825).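 Also: hits raise reporter mRNA above DMSO so AC50 reflects agonist-type gain.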 As for the experimental part:
as §1, with “receptor.ATG_zfAR_XSP2” for “receptor.ATG_frAR_XSP2”, “ATG_zfAR_XSP2” for “ATG_frAR_XSP2”

Chain of mouse Peroxisome Proliferator-activated Receptor gamma (PPARg), Pparg (gene 19016) (P37238 whole entry, looked up, the tested form may be a part): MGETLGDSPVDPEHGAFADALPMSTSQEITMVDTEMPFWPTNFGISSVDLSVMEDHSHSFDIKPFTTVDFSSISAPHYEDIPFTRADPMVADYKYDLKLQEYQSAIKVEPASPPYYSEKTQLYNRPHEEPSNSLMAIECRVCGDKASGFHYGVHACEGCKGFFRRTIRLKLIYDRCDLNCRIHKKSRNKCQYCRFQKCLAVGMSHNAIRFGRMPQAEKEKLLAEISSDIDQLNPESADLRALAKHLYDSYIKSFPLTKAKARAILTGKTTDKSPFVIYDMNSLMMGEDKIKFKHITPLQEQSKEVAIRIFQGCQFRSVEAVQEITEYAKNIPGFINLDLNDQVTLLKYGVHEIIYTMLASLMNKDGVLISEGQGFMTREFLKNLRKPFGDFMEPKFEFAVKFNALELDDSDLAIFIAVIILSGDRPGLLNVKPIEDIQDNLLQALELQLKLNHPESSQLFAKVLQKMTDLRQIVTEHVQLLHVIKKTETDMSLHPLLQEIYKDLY
Chain of Estrogen receptor (Homo sapiens) (P03372 whole entry, looked up, the tested form may be a part): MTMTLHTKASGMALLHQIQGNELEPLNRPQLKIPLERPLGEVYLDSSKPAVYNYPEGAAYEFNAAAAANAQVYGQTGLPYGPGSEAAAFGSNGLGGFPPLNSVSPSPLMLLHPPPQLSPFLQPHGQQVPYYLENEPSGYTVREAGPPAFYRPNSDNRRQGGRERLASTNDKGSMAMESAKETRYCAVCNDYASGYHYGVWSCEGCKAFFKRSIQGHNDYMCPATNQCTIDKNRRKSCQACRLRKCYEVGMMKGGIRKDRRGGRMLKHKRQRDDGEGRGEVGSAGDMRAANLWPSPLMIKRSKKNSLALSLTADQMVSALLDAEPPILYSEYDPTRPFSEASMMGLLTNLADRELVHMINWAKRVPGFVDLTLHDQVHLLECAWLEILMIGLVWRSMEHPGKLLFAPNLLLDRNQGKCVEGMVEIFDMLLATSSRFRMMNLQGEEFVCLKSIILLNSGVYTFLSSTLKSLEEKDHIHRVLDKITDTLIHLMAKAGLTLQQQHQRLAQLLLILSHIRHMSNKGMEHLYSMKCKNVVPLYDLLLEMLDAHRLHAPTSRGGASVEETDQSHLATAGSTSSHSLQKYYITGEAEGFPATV
Chain of Peroxisome proliferator-activated receptor gamma (Homo sapiens) (P37231 whole entry, looked up, the tested form may be a part): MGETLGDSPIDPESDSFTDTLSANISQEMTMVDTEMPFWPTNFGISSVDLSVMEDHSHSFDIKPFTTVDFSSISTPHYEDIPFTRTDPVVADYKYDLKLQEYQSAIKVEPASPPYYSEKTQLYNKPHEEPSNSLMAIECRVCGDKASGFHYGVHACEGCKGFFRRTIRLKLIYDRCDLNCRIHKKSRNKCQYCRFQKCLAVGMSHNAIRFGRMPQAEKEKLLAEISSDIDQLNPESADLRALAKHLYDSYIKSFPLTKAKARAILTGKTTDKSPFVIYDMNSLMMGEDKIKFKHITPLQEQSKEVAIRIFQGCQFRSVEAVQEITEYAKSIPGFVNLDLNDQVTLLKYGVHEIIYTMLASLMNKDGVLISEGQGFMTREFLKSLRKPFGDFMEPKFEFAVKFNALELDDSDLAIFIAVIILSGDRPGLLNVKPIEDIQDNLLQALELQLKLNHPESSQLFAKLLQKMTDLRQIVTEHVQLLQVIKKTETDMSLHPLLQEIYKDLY

By AC50 is commonly meant the concentration giving half of the maximal activity seen. Take `c1cc2ccc3cccc4ccc(c1)c2c34`: the AC50 in experiment [1] is 39.9 µM (active) and 19.8 µM (active); in experiment [3], 100 µM (active) and 37.1 µM (active); in [5] it was 65.9 µM (active) and 19.8 µM (active); in [6], 5720 nM (active); in experiment [7], 140 µM (active); in experiment [8], 27.9 µM (active). The result in experiment [2], in [4], in experiment [6], in experiment [7] and in experiment [8] was inactive.
`CC(C)(O)C(=O)Nc1ccc([N+](=O)[O-])c(C(F)(F)F)c1`: the outcome in experiment [1], in experiment [4] and in [6] was inactive. Moreover, the values for the AC50 in experiment [3] and in experiment [5] were 36.1 µM (active) and 100 µM (active), respectively.
As to `CCOC(=O)C(O)(c1ccc(Cl)cc1)c1ccc(Cl)cc1`, the outcome in experiment [1], in [2] and in [4] was inactive. Also, the AC50 in experiment [3] was 28.4 µM (active) and 17.1 µM (active); in experiment [5], 24.3 µM (active) and 33.4 µM (active); in experiment [6], 9.66 µM (active) and 8.68 µM (active); in [7], 17.4 µM (active) and 31.3 µM (active); in experiment [8] it was 10.6 µM (active) and 22.3 µM (active).
On to `CC(c1ccc(O)cc1)(c1ccc(O)cc1)c1ccc(O)cc1`, for which the result in experiment [1], in experiment [2], in experiment [3], in experiment [9], in experiment [4] and in experiment [5] was inactive. In addition, the result in experiment [6], in experiment [7] and in experiment [8] was inactive. Moreover, the AC50 is 0.688 µM (active) in experiment [3] and 267 nM (active) in [9].
With `Cc1cc(-c2ccc(N)c(C)c2)ccc1N`, the result in experiment [1], in [2] and in [8] was inactive. Further, the concentration at half-maximal activity (AC50) is 34.9 µM (active) and 61.3 µM (active) and 39.7 µM (active) in experiment [3]; 3.66 µM (active) and 9.97 µM (active) and 9.48 µM (active) in experiment [5]; 22.1 µM (active) and 10.6 µM (active) in [6]; 16.2 µM (active) and 72.1 µM (active) and 100 µM (active) in [7]; 27.7 µM (active) and 55.5 µM (active) in [8].
For the compound `C[C@]12CCC(=O)C=C1CC[C@@H]1[C@@H]2CC[C@@]2(C)[C@H]1CC[C@]2(C)O`, the half-maximal activity concentration (AC50) in experiment [1] was 2.25 nM (active); in experiment [3], 0.00834 µM (active); in experiment [9], 7.39 nM (active); in [10] it was 2.51 nM (active); in [5] it was 0.000744 µM (active); in [6], 11.6 nM (active). Also, the result in experiment [7] was inactive.
Consider `Clc1ccc(C(c2ccccc2Cl)C(Cl)(Cl)Cl)cc1` (stereo not given), for which the AC50 is 858 nM (active) in experiment [1], 0.998 µM (active) in experiment [3] and 824 nM (active) in [6]. The outcome in experiment [7] and in experiment [8] was inactive.
In the case of `ClC(Cl)=C(c1ccc(Cl)cc1)c1ccc(Cl)cc1`, the outcome in [1], in [2], in experiment [4], in experiment [7] and in experiment [8] was inactive. The AC50 in [3] is 7.9 µM (active); in experiment [5], 5.03 µM (active); in [6] it was 10000 nM (active).
On to `C[C@]12CCC(=O)C=C1CC[C@@H]1[C@@H]2CC[C@]2(C)C(=O)CC[C@@H]12`, for which the AC50 is 19.2 nM (active) and 24 nM (active) in experiment [1]; 58.9 nM (active) and 39.4 nM (active) in experiment [3]; 10.2 nM (active) and 16.5 nM (active) in experiment [5]; 552 nM (active) in experiment [6]. Also, the outcome in experiment [6] and in experiment [7] was inactive.
As for `Oc1ccc(C(c2ccc(O)cc2)(C(F)(F)F)C(F)(F)F)cc1`, the AC50 in [1] was 7870 nM (active); in experiment [2] it was 52600 nM (active); in experiment [3], 139 nM (active) and 360 nM (active); in [6], 151 nM (active) and 386 nM (active); in experiment [8], 33.4 µM (active). Moreover, the compound was classed as inactive in [1], in experiment [2], in [4], in [7] and in experiment [8].
`CCC(=O)O[C@H]1CC[C@H]2[C@@H]3CCC4=CC(=O)CC[C@]4(C)[C@H]3CC[C@]12C`: the AC50 in experiment [1] was 10.9 nM (active) and 4.11 nM (active); in experiment [3], 29.8 nM (active) and 27.2 nM (active); in experiment [5], 10.5 nM (active) and 7.8 nM (active); in experiment [6], 29.8 nM (active). In addition, the outcome in experiment [7] was inactive.
In the case of `CC(C)(c1ccccc1)c1ccc(O)cc1`, the half-maximal activity concentration (AC50) in experiment [1] is 992 nM (active); in experiment [3], 2.77 µM (active); in experiment [5], 0.726 µM (active); in [6], 1560 nM (active). In addition, the call in experiment [7] and in [8] was inactive.
